Common to all, as to assay: DAPPL (digital affinity profiling via proximity ligation, sequencing); 10 mM Tris-HCl pH 7.5, 50 mM NaCl, 1 mM DTT, 4% glycerol, room temperature, 30 min; GST-TFs on glutathione beads, 16-mer random dsDNA library, 0.1% formaldehyde crosslink after washing; high values mean tight binding
Common to all, as to conditions: protein: recombinant; tags: N-terminal GST; dsDNA, one strand shown

For assay [1], the target named is T1, FLI1 (Homo sapiens, UniProt Q01543 1-452).
T1 sequence: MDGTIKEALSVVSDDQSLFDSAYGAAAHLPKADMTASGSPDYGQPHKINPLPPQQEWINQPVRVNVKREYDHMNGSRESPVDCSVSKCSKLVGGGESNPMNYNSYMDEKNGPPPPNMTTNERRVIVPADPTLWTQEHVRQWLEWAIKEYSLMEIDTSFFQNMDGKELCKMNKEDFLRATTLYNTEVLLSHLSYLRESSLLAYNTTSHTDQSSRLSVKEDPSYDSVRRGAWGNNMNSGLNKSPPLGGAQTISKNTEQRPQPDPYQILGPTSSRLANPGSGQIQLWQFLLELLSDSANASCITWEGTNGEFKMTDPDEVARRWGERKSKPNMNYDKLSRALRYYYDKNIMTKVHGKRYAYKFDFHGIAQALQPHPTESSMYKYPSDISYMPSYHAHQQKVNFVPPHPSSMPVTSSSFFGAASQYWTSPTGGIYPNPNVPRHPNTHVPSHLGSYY
The method, boiled down:
(§1)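 Pools of DNA-barcoded human transcription factors, expressed in yeast as GST fusions on glutathione beads and combined with a tag-only sample, were incubated with 200 nmole of a 16-mer random double-stranded DNA library. Incubation took 30 min at room temperature in Tris/NaCl/DTT/glycerol buffer and was followed by washing, 0.1% formaldehyde crosslinking, proximity ligation (BsaI/T4 ligase, 1 h, 37 °C), PCR amplification and sequencing on an Illumina NextSeq500. Binding signal is the ratio of a hexamer's read frequency for a factor to its frequency for the tag-only sample.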

Assay [2] concerns the target T2, ELK1 (Homo sapiens, UniProt P19419 1-428).
T2 sequence: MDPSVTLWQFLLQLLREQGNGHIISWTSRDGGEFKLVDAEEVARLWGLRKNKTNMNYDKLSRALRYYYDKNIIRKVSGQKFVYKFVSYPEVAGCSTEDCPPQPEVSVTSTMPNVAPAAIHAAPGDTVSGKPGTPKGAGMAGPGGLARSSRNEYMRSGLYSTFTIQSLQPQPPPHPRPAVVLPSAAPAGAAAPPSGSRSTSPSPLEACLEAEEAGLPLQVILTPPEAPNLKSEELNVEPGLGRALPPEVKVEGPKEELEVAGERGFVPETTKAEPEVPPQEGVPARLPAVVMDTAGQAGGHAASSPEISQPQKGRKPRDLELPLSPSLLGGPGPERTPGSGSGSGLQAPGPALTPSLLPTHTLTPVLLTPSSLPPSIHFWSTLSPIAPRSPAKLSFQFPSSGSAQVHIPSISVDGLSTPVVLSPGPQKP
In a few lines:
as §1

Assay [3] addresses T3, GABPA (Homo sapiens, UniProt Q06546 1-454).
T3 sequence: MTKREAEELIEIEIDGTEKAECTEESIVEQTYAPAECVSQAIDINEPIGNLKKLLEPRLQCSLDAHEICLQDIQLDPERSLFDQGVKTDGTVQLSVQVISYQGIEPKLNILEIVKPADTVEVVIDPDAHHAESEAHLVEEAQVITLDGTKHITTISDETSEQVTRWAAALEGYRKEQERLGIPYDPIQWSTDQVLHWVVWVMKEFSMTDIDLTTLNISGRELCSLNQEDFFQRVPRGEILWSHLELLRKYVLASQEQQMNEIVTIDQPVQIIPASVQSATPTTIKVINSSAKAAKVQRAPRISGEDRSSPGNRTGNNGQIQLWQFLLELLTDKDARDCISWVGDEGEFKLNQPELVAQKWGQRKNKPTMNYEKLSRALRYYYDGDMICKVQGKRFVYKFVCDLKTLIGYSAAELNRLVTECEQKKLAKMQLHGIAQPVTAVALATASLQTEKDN
In a few lines:
as §1

Assay [4] concerns the target T4, ERG (Homo sapiens, UniProt P11308 1-479).
T4 sequence: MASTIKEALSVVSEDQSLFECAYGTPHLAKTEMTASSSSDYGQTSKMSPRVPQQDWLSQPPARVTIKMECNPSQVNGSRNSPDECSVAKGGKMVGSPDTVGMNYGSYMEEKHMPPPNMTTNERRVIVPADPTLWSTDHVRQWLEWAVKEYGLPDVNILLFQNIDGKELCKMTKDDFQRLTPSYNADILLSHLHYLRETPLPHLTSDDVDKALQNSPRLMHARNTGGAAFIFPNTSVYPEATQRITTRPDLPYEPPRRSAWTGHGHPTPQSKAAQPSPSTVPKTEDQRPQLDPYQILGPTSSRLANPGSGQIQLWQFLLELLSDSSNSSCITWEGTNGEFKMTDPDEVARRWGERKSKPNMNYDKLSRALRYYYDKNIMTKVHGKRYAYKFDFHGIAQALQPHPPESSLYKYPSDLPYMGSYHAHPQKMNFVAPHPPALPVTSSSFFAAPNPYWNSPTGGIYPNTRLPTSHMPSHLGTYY
The method, boiled down:
as §1

Assay [5] deals with ELF1 (Homo sapiens, UniProt P32519 1-619). In a few lines: as §1
In assay [6] the target is T5, EHF (Homo sapiens, UniProt Q9NZC4 1-300).
T5 sequence: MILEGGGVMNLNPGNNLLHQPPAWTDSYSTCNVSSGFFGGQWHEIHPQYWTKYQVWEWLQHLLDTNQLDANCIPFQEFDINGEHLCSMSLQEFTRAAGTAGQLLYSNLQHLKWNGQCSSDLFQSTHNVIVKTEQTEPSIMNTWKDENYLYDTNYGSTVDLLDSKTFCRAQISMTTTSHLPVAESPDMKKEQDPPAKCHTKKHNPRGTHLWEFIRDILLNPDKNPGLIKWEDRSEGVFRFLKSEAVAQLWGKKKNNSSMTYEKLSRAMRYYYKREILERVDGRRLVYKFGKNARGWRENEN
The method, boiled down: as §1

Assay [7] has as its target SPI1 (Homo sapiens, UniProt P17947 1-270). The method, boiled down:
as §1

Assay [8] concerns the target SPIB (Homo sapiens, UniProt Q01892 1-262). In a few lines:
as §1

Assay [9] has as its target T6, ELK3 (Homo sapiens, UniProt P41970 1-407).
T6 sequence: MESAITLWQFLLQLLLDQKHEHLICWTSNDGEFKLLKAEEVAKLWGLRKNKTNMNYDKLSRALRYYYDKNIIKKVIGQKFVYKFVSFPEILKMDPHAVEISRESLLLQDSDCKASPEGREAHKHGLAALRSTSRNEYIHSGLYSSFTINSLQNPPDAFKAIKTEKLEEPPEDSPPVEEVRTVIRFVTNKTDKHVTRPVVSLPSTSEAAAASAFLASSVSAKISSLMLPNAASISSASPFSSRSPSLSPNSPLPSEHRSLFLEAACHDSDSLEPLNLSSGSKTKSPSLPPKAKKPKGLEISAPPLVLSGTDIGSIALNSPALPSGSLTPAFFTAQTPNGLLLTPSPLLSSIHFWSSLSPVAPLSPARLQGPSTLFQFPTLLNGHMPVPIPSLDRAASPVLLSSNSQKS
In a few lines: as §1

ELF1, sequence (P32519 whole entry): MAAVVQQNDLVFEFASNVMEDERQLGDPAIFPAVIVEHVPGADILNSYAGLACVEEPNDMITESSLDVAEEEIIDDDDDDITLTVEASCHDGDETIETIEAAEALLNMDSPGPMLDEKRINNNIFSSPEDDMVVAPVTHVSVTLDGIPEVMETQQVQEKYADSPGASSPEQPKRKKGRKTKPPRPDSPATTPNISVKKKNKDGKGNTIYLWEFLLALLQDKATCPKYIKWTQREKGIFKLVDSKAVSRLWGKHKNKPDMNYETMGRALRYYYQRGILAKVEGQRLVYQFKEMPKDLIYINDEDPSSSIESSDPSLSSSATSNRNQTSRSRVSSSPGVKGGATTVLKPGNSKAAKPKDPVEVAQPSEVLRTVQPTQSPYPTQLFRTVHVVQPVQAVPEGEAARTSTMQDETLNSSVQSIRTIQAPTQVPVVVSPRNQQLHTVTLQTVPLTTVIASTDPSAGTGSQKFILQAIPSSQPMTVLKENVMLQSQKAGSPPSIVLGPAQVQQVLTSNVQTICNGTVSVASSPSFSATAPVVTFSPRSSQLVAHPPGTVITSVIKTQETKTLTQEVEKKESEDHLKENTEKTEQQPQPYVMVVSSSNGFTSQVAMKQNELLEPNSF
SPIB, sequence (Q01892 whole entry): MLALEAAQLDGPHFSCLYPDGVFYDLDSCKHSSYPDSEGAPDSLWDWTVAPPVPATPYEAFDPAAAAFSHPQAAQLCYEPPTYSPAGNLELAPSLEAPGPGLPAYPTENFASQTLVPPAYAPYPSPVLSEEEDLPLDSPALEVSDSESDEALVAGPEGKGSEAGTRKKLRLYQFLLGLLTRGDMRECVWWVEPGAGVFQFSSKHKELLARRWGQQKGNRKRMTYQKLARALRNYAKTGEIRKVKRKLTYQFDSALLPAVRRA

Take TTGTAC: the binding signal is 1.37 fold enrichment (6-mer frequency, TF over GST control) in assay [1]; 1.51 fold enrichment (6-mer frequency, TF over GST control) in assay [2]; 1.32 fold enrichment (6-mer frequency, TF over GST control) in assay [3]; 1.33 fold enrichment (6-mer frequency, TF over GST control) in assay [4]; 1.41 fold enrichment (6-mer frequency, TF over GST control) in assay [5]; 1.33 fold enrichment (6-mer frequency, TF over GST control) in assay [6]. For the same sequence, the binding signal in assay [7] is 1.39 fold enrichment (6-mer frequency, TF over GST control); in assay [8], 1.44 fold enrichment (6-mer frequency, TF over GST control); in assay [9], 1.18 fold enrichment (6-mer frequency, TF over GST control).
For CGTTCC, the binding signal was 1.43 fold enrichment (6-mer frequency, TF over GST control) in assay [1]; 1.35 fold enrichment (6-mer frequency, TF over GST control) in [2]; 1.29 fold enrichment (6-mer frequency, TF over GST control) in [3]; 1.45 fold enrichment (6-mer frequency, TF over GST control) in [4]; 1.44 fold enrichment (6-mer frequency, TF over GST control) in assay [5]; 1.42 fold enrichment (6-mer frequency, TF over GST control) in [6]. In addition, the binding signal in assay [7] was 1.44 fold enrichment (6-mer frequency, TF over GST control); in [8], 1.54 fold enrichment (6-mer frequency, TF over GST control); in [9], 1.46 fold enrichment (6-mer frequency, TF over GST control).
For the sequence CTGACC, the binding signal is 1.4 fold enrichment (6-mer frequency, TF over GST control) in assay [1]; 1.41 fold enrichment (6-mer frequency, TF over GST control) in assay [2]; 1.41 fold enrichment (6-mer frequency, TF over GST control) in assay [3]; 1.23 fold enrichment (6-mer frequency, TF over GST control) in assay [4]; 1.46 fold enrichment (6-mer frequency, TF over GST control) in assay [5]; 1.59 fold enrichment (6-mer frequency, TF over GST control) in assay [6]. For the same sequence, the binding signal is 1.25 fold enrichment (6-mer frequency, TF over GST control) in [7]; 1.26 fold enrichment (6-mer frequency, TF over GST control) in assay [8]; 1.33 fold enrichment (6-mer frequency, TF over GST control) in [9].
As to TTATTA, the binding signal was 1.17 fold enrichment (6-mer frequency, TF over GST control) in assay [1]; 1.05 fold enrichment (6-mer frequency, TF over GST control) in assay [2]; 1.04 fold enrichment (6-mer frequency, TF over GST control) in [3]; 1.1 fold enrichment (6-mer frequency, TF over GST control) in assay [4]; 1.1 fold enrichment (6-mer frequency, TF over GST control) in assay [5]; 1.14 fold enrichment (6-mer frequency, TF over GST control) in [6]. The binding signal in [7] is 1.1 fold enrichment (6-mer frequency, TF over GST control); in assay [8], 1.04 fold enrichment (6-mer frequency, TF over GST control); in assay [9] it was 1.2 fold enrichment (6-mer frequency, TF over GST control).
Take CTGCCC: the binding signal in assay [1] was 1.31 fold enrichment (6-mer frequency, TF over GST control); in [2], 1.29 fold enrichment (6-mer frequency, TF over GST control); in assay [3], 1.29 fold enrichment (6-mer frequency, TF over GST control); in assay [4], 1.36 fold enrichment (6-mer frequency, TF over GST control); in [5], 1.32 fold enrichment (6-mer frequency, TF over GST control); in assay [6] it was 1.46 fold enrichment (6-mer frequency, TF over GST control). In addition, the binding signal in assay [7] was 1.27 fold enrichment (6-mer frequency, TF over GST control); in assay [8] it was 1.19 fold enrichment (6-mer frequency, TF over GST control); in [9], 1.1 fold enrichment (6-mer frequency, TF over GST control).
With GACATC, the binding signal is 1.36 fold enrichment (6-mer frequency, TF over GST control) in assay [1]; 1.4 fold enrichment (6-mer frequency, TF over GST control) in assay [2]; 1.31 fold enrichment (6-mer frequency, TF over GST control) in assay [3]; 1.27 fold enrichment (6-mer frequency, TF over GST control) in assay [4]; 1.21 fold enrichment (6-mer frequency, TF over GST control) in [5]; 1.35 fold enrichment (6-mer frequency, TF over GST control) in [6]. Besides, the binding signal in assay [7] is 1.26 fold enrichment (6-mer frequency, TF over GST control); in assay [8], 1.3 fold enrichment (6-mer frequency, TF over GST control); in assay [9], 1.38 fold enrichment (6-mer frequency, TF over GST control).
On to ACGGCT, for which the binding signal in [1] is 1.02 fold enrichment (6-mer frequency, TF over GST control); in [2], 1.16 fold enrichment (6-mer frequency, TF over GST control); in assay [3], 1.13 fold enrichment (6-mer frequency, TF over GST control); in assay [4] it was 1.12 fold enrichment (6-mer frequency, TF over GST control); in assay [5], 1.08 fold enrichment (6-mer frequency, TF over GST control); in assay [6] it was 1 fold enrichment (6-mer frequency, TF over GST control). The binding signal in assay [7] was 1.18 fold enrichment (6-mer frequency, TF over GST control); in assay [8], 1.14 fold enrichment (6-mer frequency, TF over GST control); in assay [9] it was 1.05 fold enrichment (6-mer frequency, TF over GST control).
For the sequence TGATCC, the binding signal in assay [1] was 1.28 fold enrichment (6-mer frequency, TF over GST control); in assay [2], 1.32 fold enrichment (6-mer frequency, TF over GST control); in assay [3], 1.44 fold enrichment (6-mer frequency, TF over GST control); in assay [4], 1.29 fold enrichment (6-mer frequency, TF over GST control); in assay [5], 1.26 fold enrichment (6-mer frequency, TF over GST control); in assay [6], 1.2 fold enrichment (6-mer frequency, TF over GST control). The binding signal in assay [7] is 1.21 fold enrichment (6-mer frequency, TF over GST control); in assay [8], 1.37 fold enrichment (6-mer frequency, TF over GST control); in [9], 1.18 fold enrichment (6-mer frequency, TF over GST control).

(Values after paper PMC7862700, “An all-to-all approach to the identification of sequence-specific readers for epigenetic DNA modifications on cytosine”.)
